# In article PMC7862700, “An all-to-all approach to the identification of sequence-specific readers for epigenetic DNA modifications on cytosine”:
# Columns and labels:
# Experiment in all cases: DAPPL (digital affinity profiling via proximity ligation, sequencing); 10 mM Tris-HCl pH 7.5, 50 mM NaCl, 1 mM DTT, 4% glycerol, room temperature, 30 min; GST-TFs on glutathione beads, 16-mer random dsDNA library, 0.1% formaldehyde crosslink after washing; high values mean tight binding
# [1] = molecular target: T1, FEV (Homo sapiens, UniProt Q99581 1-238); details: protein: recombinant; tags: N-terminal GST; dsDNA, one strand shown
# T1 sequence: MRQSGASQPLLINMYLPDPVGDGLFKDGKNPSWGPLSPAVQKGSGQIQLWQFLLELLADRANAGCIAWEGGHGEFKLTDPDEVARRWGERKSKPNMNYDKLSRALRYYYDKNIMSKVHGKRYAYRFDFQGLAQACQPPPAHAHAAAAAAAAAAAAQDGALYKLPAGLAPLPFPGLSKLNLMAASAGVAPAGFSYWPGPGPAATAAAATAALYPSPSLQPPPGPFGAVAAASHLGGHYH
# How it was run: (§1)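 Binding signal is defined as a hexamer's read frequency for one factor over its frequency for the tag-only sample. To obtain reads, GST-fused human transcription factors were expressed in yeast, captured on glutathione beads, barcoded with DNA and pooled with that sample. Pools met 200 nmole of a 16-mer random double-stranded DNA library in Tris/NaCl/DTT/glycerol buffer for 30 min at room temperature before washing, 0.1% formaldehyde crosslinking, proximity ligation (BsaI/T4 ligase, 1 h, 37 °C), PCR and Illumina NextSeq500 sequencing.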
# [2] = molecular target: ETV5 (Homo sapiens, UniProt P41161 1-510); details: protein: recombinant; tags: N-terminal GST; dsDNA, one strand shown
# Sequence of ETV5 (P41161 whole entry): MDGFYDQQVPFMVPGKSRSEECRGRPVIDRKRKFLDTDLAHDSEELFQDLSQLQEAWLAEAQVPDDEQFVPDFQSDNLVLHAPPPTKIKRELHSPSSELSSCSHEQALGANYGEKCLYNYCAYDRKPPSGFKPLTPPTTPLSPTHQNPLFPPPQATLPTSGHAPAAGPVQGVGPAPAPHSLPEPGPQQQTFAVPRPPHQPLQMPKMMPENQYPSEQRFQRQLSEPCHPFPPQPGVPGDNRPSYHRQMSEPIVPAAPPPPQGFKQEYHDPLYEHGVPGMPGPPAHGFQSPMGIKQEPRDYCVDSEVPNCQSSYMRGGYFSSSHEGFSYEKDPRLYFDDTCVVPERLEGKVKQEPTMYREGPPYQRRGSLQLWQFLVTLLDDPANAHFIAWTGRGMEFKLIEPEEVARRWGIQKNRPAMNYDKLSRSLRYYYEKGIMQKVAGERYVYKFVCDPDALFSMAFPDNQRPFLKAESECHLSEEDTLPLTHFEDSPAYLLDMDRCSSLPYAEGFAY
# How it was run: as §1
# [3] = molecular target: HSF1 (Homo sapiens, UniProt Q00613 1-529); details: protein: recombinant; tags: N-terminal GST; chain copies: 3; dsDNA, one strand shown
# Sequence of HSF1 (Q00613 whole entry): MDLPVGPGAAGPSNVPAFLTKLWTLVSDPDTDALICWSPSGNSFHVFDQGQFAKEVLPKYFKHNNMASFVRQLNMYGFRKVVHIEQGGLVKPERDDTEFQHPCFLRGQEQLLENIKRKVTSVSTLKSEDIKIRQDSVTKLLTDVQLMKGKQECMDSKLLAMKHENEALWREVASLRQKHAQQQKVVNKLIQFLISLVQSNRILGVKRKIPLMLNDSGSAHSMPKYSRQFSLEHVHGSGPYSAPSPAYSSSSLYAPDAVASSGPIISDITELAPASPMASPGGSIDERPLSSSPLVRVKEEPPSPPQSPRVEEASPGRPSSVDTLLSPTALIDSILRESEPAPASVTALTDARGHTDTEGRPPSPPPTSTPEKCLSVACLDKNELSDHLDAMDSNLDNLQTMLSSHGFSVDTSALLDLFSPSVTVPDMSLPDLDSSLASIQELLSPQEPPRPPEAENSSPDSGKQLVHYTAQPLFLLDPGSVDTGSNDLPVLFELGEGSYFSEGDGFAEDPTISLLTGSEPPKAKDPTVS
# How it was run: as §1
# [4] = molecular target: T2, SPIC (Homo sapiens, UniProt Q8N5J4 1-248); details: protein: recombinant; tags: N-terminal GST; dsDNA, one strand shown
# T2 sequence: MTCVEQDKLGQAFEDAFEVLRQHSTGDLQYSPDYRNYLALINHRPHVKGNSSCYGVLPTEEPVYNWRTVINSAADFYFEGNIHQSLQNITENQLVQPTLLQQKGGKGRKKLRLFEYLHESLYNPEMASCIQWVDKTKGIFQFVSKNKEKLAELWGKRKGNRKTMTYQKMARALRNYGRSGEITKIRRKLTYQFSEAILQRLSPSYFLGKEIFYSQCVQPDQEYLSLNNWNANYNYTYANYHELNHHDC
# How it was run: as §1
# [5] = molecular target: ELF4 (Homo sapiens, UniProt Q99607 1-663); details: protein: recombinant; tags: N-terminal GST; dsDNA, one strand shown
# Sequence of ELF4 (Q99607 whole entry): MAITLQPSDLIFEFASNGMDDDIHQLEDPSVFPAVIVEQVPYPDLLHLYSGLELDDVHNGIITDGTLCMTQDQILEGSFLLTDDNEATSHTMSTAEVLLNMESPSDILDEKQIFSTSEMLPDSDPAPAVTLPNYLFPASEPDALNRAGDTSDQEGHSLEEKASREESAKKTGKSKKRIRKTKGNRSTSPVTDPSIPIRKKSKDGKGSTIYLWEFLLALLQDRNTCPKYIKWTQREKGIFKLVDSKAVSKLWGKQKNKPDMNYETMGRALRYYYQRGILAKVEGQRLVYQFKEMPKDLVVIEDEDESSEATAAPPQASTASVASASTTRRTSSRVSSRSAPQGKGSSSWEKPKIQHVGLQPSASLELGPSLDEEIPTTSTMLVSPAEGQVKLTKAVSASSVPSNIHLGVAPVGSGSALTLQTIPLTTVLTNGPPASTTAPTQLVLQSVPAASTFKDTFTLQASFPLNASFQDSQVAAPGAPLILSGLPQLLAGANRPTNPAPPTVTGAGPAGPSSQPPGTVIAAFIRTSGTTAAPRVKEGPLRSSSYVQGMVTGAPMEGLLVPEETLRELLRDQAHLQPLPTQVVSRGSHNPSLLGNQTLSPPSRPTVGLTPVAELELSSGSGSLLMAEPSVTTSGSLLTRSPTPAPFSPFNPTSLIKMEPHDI
# How it was run: as §1
# [6] = molecular target: T3, ELK4 (Homo sapiens, UniProt P28324-2 1-405); details: protein: recombinant; tags: N-terminal GST; dsDNA, one strand shown
# T3 sequence: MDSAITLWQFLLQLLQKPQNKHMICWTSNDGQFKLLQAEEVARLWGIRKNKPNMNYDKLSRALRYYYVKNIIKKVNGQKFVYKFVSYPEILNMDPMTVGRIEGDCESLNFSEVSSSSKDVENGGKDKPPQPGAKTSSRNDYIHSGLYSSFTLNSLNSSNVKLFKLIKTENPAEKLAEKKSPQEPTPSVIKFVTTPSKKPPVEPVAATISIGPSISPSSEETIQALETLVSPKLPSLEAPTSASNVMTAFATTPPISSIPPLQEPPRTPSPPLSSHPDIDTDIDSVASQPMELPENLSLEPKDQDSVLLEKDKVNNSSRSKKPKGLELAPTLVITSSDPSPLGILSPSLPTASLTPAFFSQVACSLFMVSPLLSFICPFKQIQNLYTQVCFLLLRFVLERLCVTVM
# How it was run: as §1
# [7] = molecular target: T4, ETV2 (Homo sapiens, UniProt O00321 1-342); details: protein: recombinant; tags: N-terminal GST; dsDNA, one strand shown
# T4 sequence: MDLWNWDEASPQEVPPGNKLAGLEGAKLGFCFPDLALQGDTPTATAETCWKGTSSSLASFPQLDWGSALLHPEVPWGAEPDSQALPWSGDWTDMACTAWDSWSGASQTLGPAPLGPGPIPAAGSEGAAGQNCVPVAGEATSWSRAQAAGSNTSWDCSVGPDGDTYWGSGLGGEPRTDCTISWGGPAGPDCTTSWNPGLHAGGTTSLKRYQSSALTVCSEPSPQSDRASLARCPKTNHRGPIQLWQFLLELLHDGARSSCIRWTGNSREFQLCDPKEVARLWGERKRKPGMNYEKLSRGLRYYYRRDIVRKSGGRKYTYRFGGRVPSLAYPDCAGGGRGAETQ
# How it was run: as §1
# [8] = molecular target: T5, ELF3 (Homo sapiens, UniProt P78545 1-371); details: protein: recombinant; tags: N-terminal GST; dsDNA, one strand shown
# T5 sequence: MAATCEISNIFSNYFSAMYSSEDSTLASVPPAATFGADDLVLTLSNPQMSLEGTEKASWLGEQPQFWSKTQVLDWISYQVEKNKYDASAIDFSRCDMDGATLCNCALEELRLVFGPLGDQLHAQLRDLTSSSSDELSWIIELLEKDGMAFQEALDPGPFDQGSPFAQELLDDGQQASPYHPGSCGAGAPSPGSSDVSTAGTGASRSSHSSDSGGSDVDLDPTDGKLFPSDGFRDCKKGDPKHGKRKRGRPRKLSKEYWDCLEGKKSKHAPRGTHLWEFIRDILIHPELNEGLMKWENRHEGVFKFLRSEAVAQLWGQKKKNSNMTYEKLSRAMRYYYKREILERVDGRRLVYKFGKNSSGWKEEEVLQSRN
# How it was run: as §1
# [9] = molecular target: CRX (Homo sapiens, UniProt O43186 1-299); details: protein: recombinant; tags: N-terminal GST; dsDNA, one strand shown
# Sequence of CRX (O43186 whole entry): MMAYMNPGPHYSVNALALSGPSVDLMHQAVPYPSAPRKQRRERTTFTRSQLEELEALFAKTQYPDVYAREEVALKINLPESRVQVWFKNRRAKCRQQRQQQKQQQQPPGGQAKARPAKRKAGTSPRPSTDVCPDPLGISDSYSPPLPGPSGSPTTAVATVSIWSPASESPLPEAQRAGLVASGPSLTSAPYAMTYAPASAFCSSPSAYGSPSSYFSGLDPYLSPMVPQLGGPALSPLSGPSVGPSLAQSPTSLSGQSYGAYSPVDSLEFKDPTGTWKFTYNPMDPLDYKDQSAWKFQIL
# How it was run: as §1
# [10] = molecular target: ETV1 (Homo sapiens, UniProt P50549 1-477); details: protein: recombinant; tags: N-terminal GST; dsDNA, one strand shown
# Sequence of ETV1 (P50549 whole entry): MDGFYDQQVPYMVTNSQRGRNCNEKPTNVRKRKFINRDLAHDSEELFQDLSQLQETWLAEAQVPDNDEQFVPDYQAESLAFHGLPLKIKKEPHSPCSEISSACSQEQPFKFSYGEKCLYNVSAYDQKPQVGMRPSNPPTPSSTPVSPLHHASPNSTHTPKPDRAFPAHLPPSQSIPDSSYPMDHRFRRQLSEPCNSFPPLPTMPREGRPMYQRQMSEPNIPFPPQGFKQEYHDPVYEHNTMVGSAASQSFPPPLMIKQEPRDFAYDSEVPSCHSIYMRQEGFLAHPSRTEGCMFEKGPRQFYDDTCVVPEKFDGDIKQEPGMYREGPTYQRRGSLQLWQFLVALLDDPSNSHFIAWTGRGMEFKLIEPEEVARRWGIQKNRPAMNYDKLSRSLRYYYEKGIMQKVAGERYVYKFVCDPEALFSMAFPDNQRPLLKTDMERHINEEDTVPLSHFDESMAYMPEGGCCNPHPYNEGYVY
# How it was run: as §1
sequence,measurement,setting,value
GTTTCG,binding signal,[1],"1.27 fold enrichment (6-mer frequency, TF over GST control)"
same,binding signal,[2],"1.28 fold enrichment (6-mer frequency, TF over GST control)"
same,binding signal,[3],"1.44 fold enrichment (6-mer frequency, TF over GST control)"
same,binding signal,[4],"1.24 fold enrichment (6-mer frequency, TF over GST control)"
same,binding signal,[5],"1.33 fold enrichment (6-mer frequency, TF over GST control)"
same,binding signal,[6],"1.34 fold enrichment (6-mer frequency, TF over GST control)"
same,binding signal,[7],"1.24 fold enrichment (6-mer frequency, TF over GST control)"
same,binding signal,[8],"1.09 fold enrichment (6-mer frequency, TF over GST control)"
same,binding signal,[9],"1.09 fold enrichment (6-mer frequency, TF over GST control)"
same,binding signal,[10],"1.27 fold enrichment (6-mer frequency, TF over GST control)"
